Hit rate of the full screen: of about 310,000 compounds, about 2,200 (0.71%) showed an effect of 50% or more. The effect is printed as a negative number. Shown is part of a subset that was picked to be rich in strong results.
Each molecule was assayed against human ether-à-go-go-related gene (hERG) potassium channel (human, UniProt Q12809) (assay: primary screen, population patch clamp on CHO cells stably expressing hERG; higher = less effect of the substance).
Chain of human ether-à-go-go-related gene (hERG) potassium channel (Q12809 whole entry, looked up): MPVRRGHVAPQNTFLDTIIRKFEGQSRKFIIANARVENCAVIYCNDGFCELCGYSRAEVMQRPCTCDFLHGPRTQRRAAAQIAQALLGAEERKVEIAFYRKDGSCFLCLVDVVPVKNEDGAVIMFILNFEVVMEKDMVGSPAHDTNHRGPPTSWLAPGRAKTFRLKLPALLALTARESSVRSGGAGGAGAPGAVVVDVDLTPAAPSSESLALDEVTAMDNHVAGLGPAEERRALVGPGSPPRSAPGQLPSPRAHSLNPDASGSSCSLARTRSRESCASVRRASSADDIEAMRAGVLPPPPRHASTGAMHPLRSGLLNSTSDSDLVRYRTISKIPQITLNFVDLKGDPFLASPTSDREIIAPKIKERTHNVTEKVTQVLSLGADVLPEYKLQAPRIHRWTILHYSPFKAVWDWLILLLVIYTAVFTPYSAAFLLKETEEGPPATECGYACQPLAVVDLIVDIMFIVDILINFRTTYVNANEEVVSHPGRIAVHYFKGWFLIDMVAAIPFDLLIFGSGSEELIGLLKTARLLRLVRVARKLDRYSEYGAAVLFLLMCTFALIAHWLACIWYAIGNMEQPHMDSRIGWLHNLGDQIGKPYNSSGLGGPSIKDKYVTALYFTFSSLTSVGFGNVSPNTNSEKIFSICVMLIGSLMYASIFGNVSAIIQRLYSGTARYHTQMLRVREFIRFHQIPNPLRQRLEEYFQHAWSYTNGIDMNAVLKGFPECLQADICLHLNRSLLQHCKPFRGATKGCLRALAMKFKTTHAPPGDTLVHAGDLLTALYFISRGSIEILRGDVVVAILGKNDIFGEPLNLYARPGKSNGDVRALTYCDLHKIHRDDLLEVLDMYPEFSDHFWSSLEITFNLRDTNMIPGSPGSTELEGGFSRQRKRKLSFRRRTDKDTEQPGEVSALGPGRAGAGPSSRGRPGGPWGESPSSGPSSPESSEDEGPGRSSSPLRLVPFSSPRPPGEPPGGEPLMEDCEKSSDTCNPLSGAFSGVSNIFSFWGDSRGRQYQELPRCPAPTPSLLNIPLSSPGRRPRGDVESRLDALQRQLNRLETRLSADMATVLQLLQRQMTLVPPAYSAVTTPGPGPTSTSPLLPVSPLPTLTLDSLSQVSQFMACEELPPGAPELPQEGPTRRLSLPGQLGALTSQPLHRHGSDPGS

SMILES | hERG current change (%, negative = inhibition) at 1uM [%]
N=c1c(C(=O)NCc2ccco2)cc2c(=O)n3ccccc3nc2n1CCc1ccccc1 | -84.2
CCN(c1ccccc1)c1nc(=O)c2cccnc2s1 | 5.88
N#Cc1ccc(NC(=O)COC(=O)CSc2nnc(-c3ccc(Cl)cc3)o2)cc1 | 6.91
Cc1ccc(-n2c(N)c(C#N)c(-c3ccc(Cl)cc3)c(C#N)c2=O)cc1 | 10.8
COC(=O)c1[nH]c2ccc(C)cc2c1NC(=O)CCN1CCN(Cc2ccc3c(c2)OCO3)CC1 | -33
COCCCNC(=O)c1ccc2c(c1)OCO2 | -2.46
COc1ccc(OC)c(NC(=O)CSc2nc(=O)n(Cc3ccccn3)c3c2CCC3)c1 | -2.43
Cc1ccc(S(=O)(=O)N2CCN=C2SCc2ccc(Cl)c(Cl)c2)cc1 | 10.2
CCOC(=O)C1(CCOc2ccccc2)CCN(Cc2cccn2-c2ncccn2)CC1 | -81.6
c1cnc2ccc(C(c3nnnn3C3CCCCC3)N3CCN4CCCC4C3)cc2c1 (stereo not shown) | -96.9
N=C1/C(=C/c2ccc(OCc3ccccc3F)cc2)C(=O)N=C2SC(CC(=O)N3CCOCC3)=NN12 | 12.2
CC(C)=CCN1CCN(Cc2cccn2-c2ncccn2)CC1CCO (stereo not shown) | -3.9
OC1(Cc2cc(-c3ccccc3)no2)CCN(CCCc2ccccc2)CC1 | -55.5
O=C(NC1CCCCC1)C(c1ccncc1)N(C(=O)Cn1nnc(-c2cccs2)n1)C1CCCC1 (stereo not shown) | -4.68
Cn1ccc(NC(=O)c2ccc(Cl)cc2)n1 | 11
Cc1cc(=O)n(C)c(=O)n1CCCCOc1cccc([N+](=O)[O-])c1 | 9.25
Cc1ccc(S(=O)(=O)N(CC(O)CN2CCCC2)c2ccccc2)cc1 (stereo not shown) | -44.8
Cc1ccc(S(=O)(=O)N(C)N=O)cc1 | 19.1
C/C(=N/NC(=O)CN1CCN(S(=O)(=O)c2ccc(Br)cc2)CC1)c1ccncc1 | -44.3
Cc1ccc(Cl)cc1N1CCN(C(=O)Cc2cn(C)c3ccccc23)CC1 | 13.8

SMILES | hERG current change (%, negative = inhibition) at 1uM [%]
CCOC(=O)c1cnc2ccc(OCC)cc2c1NCc1ccccc1 | -12.8
COC(=O)c1cc2occc2n1CC(=O)Nc1ccc(OC)c(OC)c1OC | 11.1
COc1ccc(S(=O)(=O)N(C)C)cc1NC(=O)CCCSc1ccccc1 | -5.8
Cn1c(CCN2CCN(c3ccccn3)CC2)nc2cc(NS(=O)(=O)c3ccc(Cl)cc3)ccc21 | -69.2
O=C(CCS(=O)(=O)c1ccc2c(c1)NC(=O)CO2)NCCc1ccccc1 | 9.02
Cc1ccc(-n2c(SCC(N)=O)nnc2-c2ccccn2)cc1C | 13
COc1cc(OC)cc(C(=O)N[C@H](C(=O)OCC(=O)NC(=O)c2cccn2C)C(C)C)c1 | 6.95
Cc1cc(Nc2cccc([N+](=O)[O-])c2)c2ccccc2n1 | -36.7
Cc1cc(C)n2c(Br)c(CSc3nc4ccccc4o3)nc2n1 | -53
CS(=O)(=O)Nc1ccc(C2=NN(C(=O)c3ccco3)C(c3cccc(F)c3)C2)cc1 (stereo not shown) | -85.9
C/C(CC(=O)Nc1ccc(F)cc1)=N\NC(=O)Cc1csc(N)n1 | 16.1
COc1ccc2c(c1)[nH]c1c(=O)n(CC3CCCO3)cnc12 (stereo not shown) | 14.6
CCn1c(NC(=O)C(C)C)c2ccccc2nc1=O | 2.18
CCC1CCCN1Cn1cnc2c([nH]c3ccccc32)c1=O (stereo not shown) | -45.7
O=C(COC(=O)c1cc[n+]([O-])cc1)Nc1cc([N+](=O)[O-])ccc1Cl | 13.7
CCOc1cccc(CN2CCN(CCCc3ccccc3)C(CCO)C2)c1O (stereo not shown) | -54.7
COCCN(CC1CCCN(C2Cc3ccccc3C2)C1)C(=O)CCC(C)=O (stereo not shown) | 7.77
Cc1ccc(OCC(=O)Nc2ccc3c(c2)nc(CCN2CCCCC2)n3C)cc1 | -60
[O-][n+]1onc2c3cc(-c4ccccc4)nnc3ccc21 | 1.69
CCN(CC(=O)Nc1c(F)cccc1F)C(=O)CSC(=S)N1CCCC1 | 6.34

SMILES | hERG current change (%, negative = inhibition) at 1uM [%]
Nc1ccc(C(=O)NCc2ccccc2)cc1 | 8.94
OCCC1CN(Cc2cccc3c2OCO3)CCN1Cc1ccccc1 (stereo not shown) | 7.11
Cl.O.O=c1c2ccccc2nc2n1CC/C2=C/N1CCN(c2cccc(C(F)(F)F)c2)CC1 | 5.54
CCOC(=O)C1(Cc2ccccc2)CCN(Cc2cccn2-c2nccs2)CC1 | -69.8
CCOC(=O)CSc1c(-c2ccc(Cl)cc2)[nH]c2ccccc12 | 1.02
O=C(NCc1n[nH]c(=S)n1-c1cccc(Cl)c1)c1cccs1 | 9.04
COC(=O)c1ccccc1C(=O)N(Cc1cccnc1)CC1CCCN(C2CCCCC2)C1 (stereo not shown) | -7.49
CC(OC(=O)CC1CCCCC1)C(=O)Nc1cccc(C#N)c1 (stereo not shown) | 6.92
CC(C)(Oc1ccc(Cl)cc1)C(=O)N1CCN(c2ccccn2)CC1 | -1.81
C[C@@H]1CC=C[C@H]2[C@H]1C(=O)N(Cc1ccccc1)[C@H]2c1ccc(-c2ccoc2)cc1F | 17.9
Nc1nc(/C=C/c2cccnc2)nc(-c2ccccc2O)n1 | 10.4
CC1(C)CC(=O)CC2(C1)NCC(c1ccccc1)c1c2[nH]c2ccccc12.Cl (stereo not shown) | -83.4
CCOC(=O)C1(CCOc2ccccc2)CCN(Cc2cccn2-c2cccnc2)CC1 | 9.53
CCOc1ccc(Cc2noc3c2C(=O)CCC3)cc1OCC | 23.3
O=C(O)C(=O)O.O=[N+]([O-])c1cccc(OCCCN2CCC(Cc3ccccc3)CC2)c1 | -82.9
CCC(=O)c1ccc(OCC(O)CNCCc2ccc(Cl)cc2)cc1 (stereo not shown) | -69.9
O=C(NNC(=O)c1ccccc1[N+](=O)[O-])c1csc(N2CCOCC2)n1 | 0.109
CN(C)CCCN(C(=O)c1ccc(C(=O)c2ccccc2)cc1)c1nc2c(F)cccc2s1 | -1.61

Source: PMC4336329 (PLoS ONE, 2015)
